From PubChem BioAssay AID1006 (Sanford-Burnham Center for Chemical Genomics, 2008)
About 3,000 (1.5%) of roughly 200,000 compounds were called active.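 Rule for the calls: active = inhibition above about 50% when tested at 10 µM (limit read from the data); inactive = the rest.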 The list comes from a sample in which actives are over-represented; it also holds similar structures and randomly drawn compounds.

Each molecule was assayed against Luciferin 4-monooxygenase (Photinus pyralis) (UniProt P08659) (assay: inhibition of purified FLuc reporter enzyme – biochemical, luminescence, ATPLite, artefact control for luciferase-based inhibitor screens, primary screen (AID 1006)). Details: ATPLite firefly luciferase biochemical luminescence, 10 min; at 10 µM; active compounds read high.
Luciferin 4-monooxygenase (Photinus pyralis), sequence (P08659 whole entry, looked up): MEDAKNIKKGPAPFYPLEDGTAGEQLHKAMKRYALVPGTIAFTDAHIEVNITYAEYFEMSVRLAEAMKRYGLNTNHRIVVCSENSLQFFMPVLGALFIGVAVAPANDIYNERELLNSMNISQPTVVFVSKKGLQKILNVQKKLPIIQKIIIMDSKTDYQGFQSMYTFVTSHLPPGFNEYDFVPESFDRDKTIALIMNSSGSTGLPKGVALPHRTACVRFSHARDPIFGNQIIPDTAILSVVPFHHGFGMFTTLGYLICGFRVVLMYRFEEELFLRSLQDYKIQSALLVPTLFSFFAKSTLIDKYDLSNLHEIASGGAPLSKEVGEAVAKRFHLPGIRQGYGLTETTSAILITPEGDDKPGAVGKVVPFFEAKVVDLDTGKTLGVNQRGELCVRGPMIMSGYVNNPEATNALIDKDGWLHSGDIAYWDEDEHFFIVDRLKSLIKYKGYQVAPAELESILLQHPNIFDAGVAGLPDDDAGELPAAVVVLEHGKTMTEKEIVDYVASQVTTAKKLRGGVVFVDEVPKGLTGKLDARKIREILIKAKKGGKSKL
With `O=C(COC(=O)C12CC3CC(CC(O)(C3)C1)C2)NC12CC3CC(CC(C3)C1)C2` the inhibition was -8.6% (inactive). With `CC1=C[C@H]2Cc3cc(C)cc(C)c3S(=O)(=O)[C@@H]2C=C1` the inhibition was -5.9% (inactive). `Cc1cc(C(=O)N/N=C/c2ccc(N3CCOCC3)cc2)c(C)o1` was tested, and the inhibition was 50.7% (active). For `CC(C)C(NC(=O)C1CCC(C(C)(C)C)CC1)C(=O)NCCCN1CCCCC1` (stereo unspecified), the inhibition was -3% (inactive). `CCC(C)c1ccc(NC(=S)NCc2ccccn2)cc1` (stereo unspecified) was tested, and the inhibition was -3.2% (inactive). With `Cc1cc(/C=C2/NC(=O)NC2=O)c(C)n1-c1cccnc1` the inhibition was 56.5% (active). In the case of `CS(=O)(=O)Nc1cccc(-c2cn3ccccc3n2)c1`, the inhibition is reported as 16.8% (inactive). `c1csc(-c2nc(-c3ccncc3)no2)c1` was tested, and the inhibition was 17.7% (inactive). With `CCCN(CC1COc2ccccc2O1)C(=S)Nc1ccc(C)cc1` (stereo unspecified) the inhibition was -6.7% (inactive). For `CSCCC(Nc1nc2ccccc2s1)C(=O)O` (stereo unspecified), the inhibition was -2% (inactive). In the case of `O=C(N/N=C/C=C/c1ccco1)c1cccs1`, the inhibition is reported as 12.4% (inactive). For `Cc1cccc(C(=O)N2CCCN(C(=O)c3cccc(C)c3)CC2)c1`, the inhibition was -3% (inactive). In the case of `CCOc1ccc(S(=O)(=O)Nc2nccs2)cc1`, the inhibition is reported as -7.4% (inactive). `COc1ccc(-c2cn3ccsc3n2)cc1` was tested, and the inhibition was 81.3% (active). In the case of `COc1cccc(C(=O)NCCSc2ccc(Br)cc2)c1`, the inhibition is reported as 2.1% (inactive). For `CN1C(=O)/C(=C\c2cc(Br)cs2)c2ccccc21`, the inhibition was 32.4% (inactive). For `CCC(C)(C)c1ccc(OCC(=O)N(C)C)c(C(C)(C)CC)c1`, the inhibition was -6.6% (inactive). For `O=C1COc2ccc(C(=O)COC(=O)C3CC(O)CN3S(=O)(=O)c3ccc(Cl)cc3)cc2N1` (stereo unspecified), the inhibition was 29.8% (inactive). With `COc1ccc(NC(=O)CN2C(=O)CSC2=O)cc1` the inhibition was 1.6% (inactive). With `Cc1cc2nc(C(F)(F)F)cc(-c3cccs3)n2n1` the inhibition was -2.2% (inactive). With `O=C(CN1CCc2ccccc21)NC(c1ccccc1)c1ccccc1` the inhibition was -10.6% (inactive). With `C/C(=N\Nc1ncc(Cl)cc1Cl)c1cccs1` the inhibition was 57.2% (active). In the case of `Cc1ccc(CCCOC(=O)C[N+]2(C)CCCCC2)cc1`, the inhibition is reported as -3.7% (inactive). In the case of `CCc1ccc(-c2cc(C(=O)NN3CCN(C)CC3)c3ccccc3n2)cc1`, the inhibition is reported as 63% (active). For `Cc1cc(C)nc(/N=C2\NC(=O)CC(C(=O)O)N2c2ccc(Cl)cc2Cl)n1` (stereo unspecified), the inhibition was -5.6% (inactive). `Cc1nn(Cc2ccc(Cl)cc2)c(Cl)c1/C=N/NC(=O)c1cccnc1` was tested, and the inhibition was -5.5% (inactive). In the case of `COc1ccc(N2CCN(C(=O)CSc3nc4cc(OC)c(OC)cc4cc3C#N)CC2)cc1`, the inhibition is reported as -6.5% (inactive). For `COc1cccc(OC)c1C(=O)Nc1ccc(N2CCCCC2)cc1`, the inhibition was -8.2% (inactive). In the case of `CN1c2ccccc2-c2nc3ccccc3n2C1c1ccco1` (stereo unspecified), the inhibition is reported as 1.3% (inactive). `Cc1ccc(N(C(=O)c2ccc(CN3CCOCC3)o2)C(C(=O)NCCC(C)C)c2cccs2)c(C)c1` (stereo unspecified) was tested, and the inhibition was -4.1% (inactive). For `Cc1ccc(Cn2ccc(NC(=O)c3cc(C(C)C)on3)n2)cc1`, the inhibition was 0% (inactive). In the case of `COc1cccc(/C=N/Nc2cc(C)nc(-c3ccccc3O)n2)c1O`, the inhibition is reported as 9.6% (inactive). For `C=C(C)c1cccc(C(C)(C)NC(=O)NC2CCCC2)c1`, the inhibition was -3.3% (inactive). With `CCOc1ccc2nc(NCCNC(=O)C(C)(C)C)c(C)cc2c1` the inhibition was -2.6% (inactive). `CCN(CC)C(=O)c1ccc(O)c(OC)c1` was tested, and the inhibition was -4% (inactive). For `CC(C)(C)C1CCC(C(=O)Nc2cccnc2)CC1` (stereo unspecified), the inhibition was -3.4% (inactive). For `S=C(c1ccc(-c2ccccc2)o1)N1CCCCC1`, the inhibition was 83.4% (active). With `O=C(Nc1ccc(NC(=O)c2cccs2)cn1)c1ccco1` the inhibition was 83.2% (active). With `COc1ccc(C2=NOC(COC(=O)c3ccc4ccccc4n3)C2)cc1` (stereo unspecified) the inhibition was 3.5% (inactive). For `Cn1c(-c2ccccc2)c[n+]2c1CCCCC2`, the inhibition was -4.6% (inactive). `COc1ccc(C(=O)NNC(=O)c2cc(C)[nH]n2)cc1` was tested, and the inhibition was -3.5% (inactive). For `N#CC1(C#N)C(C(=O)C23CC4CC(CC(C4)C2)C3)C12CCOCC2` (stereo unspecified), the inhibition was -9.2% (inactive). For `Cc1ccc2nc(-c3cccc(Br)c3)cc(C(=O)Nn3cnnc3)c2c1`, the inhibition was 78.1% (active). In the case of `N/C(=N\OC(=O)/C=C/c1ccccc1)c1ccc(Br)cc1`, the inhibition is reported as -0.5% (inactive). For `COc1ccc(/C=C/C(=O)Nc2cccnc2)cc1OC`, the inhibition was 13% (inactive). In the case of `Cc1cc(/C=C2\SC(=Nc3ccc(N4CCOCC4)cc3)N(C)C2=O)c(C)n1-c1cccnc1`, the inhibition is reported as -0.4% (inactive). With `COc1cccc(OCC(=O)Nc2ccccc2C(N)=O)c1` the inhibition was 59.2% (active). For `CCCN(CC(=O)Nc1ccc(OC)c(OC)c1)CC(=O)Nc1ccc(F)c(F)c1F`, the inhibition was 8.5% (inactive). `O=c1oc2ccccc2cc1-c1csc(Nc2ccc(O)cc2)n1` was tested, and the inhibition was 17.8% (inactive). `O=C(CCC(=O)Nc1ccccc1)N/N=C/c1ccccc1F` was tested, and the inhibition was -1.2% (inactive). With `CCOc1ccc(OCc2cccc(C(=O)N(CC)CC)c2)cc1` the inhibition was 68% (active). `C/C(=C\C(=O)c1ccccc1)Nc1cccc(O)c1` was tested, and the inhibition was 44.4% (inactive). `O=C(c1cn(-c2ccccc2)nc1-c1cc2ccccc2oc1=O)N1CCOCC1` was tested, and the inhibition was -8.2% (inactive). For `CCc1cccc(C)c1NC(=S)N(CCCN1CCN(C)CC1)Cc1cccs1`, the inhibition was -0.5% (inactive). With `CCc1nnc(NC(=O)c2cccs2)s1` the inhibition was 6.9% (inactive). In the case of `Cc1ccccc1N/N=C/c1ccc(N2CCOCC2)cc1`, the inhibition is reported as -3.5% (inactive). For `O=C(Oc1cccnc1)c1cc2ccccc2oc1=O`, the inhibition was -6.1% (inactive). In the case of `Cc1ccnc2nc(C(=O)Nc3nnc(-c4ccccc4)o3)nn12`, the inhibition is reported as -2.4% (inactive). With `CCC(=O)Oc1cccc(C(=O)Nc2ccc(-c3nnc(-c4ccco4)o3)cc2)c1` the inhibition was -4.9% (inactive). For `Cn1cc([N+](=O)[O-])c(C(=O)Nc2cnn(Cc3ccc(F)cc3)c2)n1`, the inhibition was -8.5% (inactive). In the case of `CC1=NN(C(=O)c2ccc(Br)cc2)C(O)(c2ccccc2)C1` (stereo unspecified), the inhibition is reported as -3.1% (inactive). For `CCn1c(=S)[nH]c2sc3c(c2c1=O)CCCCC3`, the inhibition was -1.8% (inactive). With `COc1ccc(-c2cc(C(=O)n3cnc4ccccc43)c3ccccc3n2)cc1` the inhibition was 36.7% (inactive). In the case of `CN(c1nc2ccccc2n2c(-c3ccco3)nnc12)S(=O)(=O)c1ccccc1`, the inhibition is reported as -2.9% (inactive). `COc1ccc(/C(N)=N/OC(=O)Cc2ccccc2)cc1` was tested, and the inhibition was 10.9% (inactive). For `Cc1ccc(Oc2ccc3c(c2)C(=O)N(c2cccc4cccnc24)C3=O)cc1`, the inhibition was -5.2% (inactive). With `CCN(CC)c1ccc(/C=N/Nc2nc(C)cc(=O)[nH]2)cc1` the inhibition was 26.8% (inactive). With `COc1ccc(-c2noc(-c3ccc(C)cc3)n2)cc1` the inhibition was 44.5% (inactive). In the case of `CN(C)c1nccc(NCc2ccccc2)c1C#N`, the inhibition is reported as -1.3% (inactive). With `Cc1ccc2cc(CN(c3ccc(C)c(C)c3)S(C)(=O)=O)c(=O)[nH]c2c1` the inhibition was -3.5% (inactive). In the case of `CCc1ccc(-c2nnn(Cc3nn[nH]n3)n2)cc1`, the inhibition is reported as -1.9% (inactive). For `O=c1[nH]c(CCl)nc2cc(-c3ccc(Cl)cc3)sc12`, the inhibition was 93.3% (active). For `Nc1c(NCCc2ccccc2)c2ccccc2oc1=O`, the inhibition was -4% (inactive). In the case of `CCOC(=O)c1c(C)[nH]c(C2=NNC(=NC(C)COC)SC2)c1C` (stereo unspecified), the inhibition is reported as 56.5% (active). With `COc1ccc(/C=N/Nc2nc3ccccc3c(=O)[nH]2)cc1` the inhibition was 59.4% (active). With `O=C(Nc1cccc(O)c1)c1ccc(C(=O)c2ccccc2)o1` the inhibition was 69.9% (active). `NS(=O)(=O)c1ccc(N2C(=O)C3C4CC(C(Br)C4Br)C3C2=O)cc1` (stereo unspecified) was tested, and the inhibition was -4.1% (inactive). For `O=C(c1cc(Cl)cc(Cl)c1)N1CCC(=O)N(C(COCc2ccccc2)Cc2ccccc2)CC1` (stereo unspecified), the inhibition was -9.5% (inactive). For `C/C(=N\N=C(N)N)c1ccc(Cl)cc1`, the inhibition was -7.1% (inactive). In the case of `CCOc1ccc(Nc2nc(Cl)nc(N3CCN(c4ccc(OC)cc4)CC3)n2)cc1`, the inhibition is reported as -4.4% (inactive). For `Cc1ccnc(SCC(N)=O)n1`, the inhibition was -1.6% (inactive). `COc1ccc(/C=N/NC(=O)c2ccccc2)cc1OS(=O)(=O)c1ccccc1` was tested, and the inhibition was -2.1% (inactive). For `COC(=O)CSc1nccc(-c2cccs2)n1`, the inhibition was 3.7% (inactive). With `O=C(NC1CCCC1)c1ccc(Br)s1` the inhibition was 3.5% (inactive). In the case of `COc1nc(-c2ccc(Cl)cc2)ccc1-c1noc(-c2cccs2)n1`, the inhibition is reported as -3.8% (inactive). In the case of `Cc1ccc(C(=O)Nc2ccc(C)c(S(=O)(=O)N(C)C)c2)s1`, the inhibition is reported as 71.1% (active). In the case of `Cc1nn2cc(-c3ccc(Cl)cc3)cnc2c1Br`, the inhibition is reported as 7.5% (inactive). In the case of `Cc1cccc(NC(=O)Nc2ccc3c(c2)OCO3)n1`, the inhibition is reported as 55% (active). For `COc1ccc(C(=O)Nc2ccccc2C(=O)N/N=C/c2ccc(O)c(OC)c2)cc1`, the inhibition was 98.3% (active). With `N/C(=N\OC(=O)c1ccc2c(c1)OCO2)c1ccc(Br)cc1` the inhibition was 60.6% (active). With `CN(C)CCCn1c(SCCN2C(=O)c3ccccc3C2=O)nc2ccccc2c1=O` the inhibition was -5.8% (inactive). With `CCCCN(CC)CCCNC(=O)c1ccc(CSc2nc3ccncc3[nH]2)cc1` the inhibition was 37.9% (inactive). `CC1CN(C(=S)SCC(=O)c2ccccc2)CC(C)O1` (stereo unspecified) was tested, and the inhibition was 4.3% (inactive). For `COc1ccc(NC(=O)Nc2cccc3cccnc23)cc1`, the inhibition was 65.4% (active). For `O=C(CCc1ccccc1)NNC(=O)c1ccc(Br)cc1`, the inhibition was -1.3% (inactive). With `O=C(Cc1cccs1)Nc1cccc(-c2nc3ccccc3[nH]2)c1` the inhibition was -1.9% (inactive). For `COc1ccc(C(=S)Nc2ccccc2)cc1`, the inhibition was 8.7% (inactive). For `CC(C)(c1ccccc1)c1ccc(OCCN)cc1`, the inhibition was -11.4% (inactive). With `O=C(Cc1cccc2ccccc12)Nc1ccc2oc(-c3ccccc3)nc2c1` the inhibition was 2.6% (inactive). With `CC(=O)c1sc(NC(=O)c2ccc(C)cc2)nc1C` the inhibition was 68.8% (active). In the case of `CCCCOc1ccc(-c2nnc(-c3ccco3)o2)cc1`, the inhibition is reported as 25.4% (inactive).
